Drawing on PubChem BioAssay AID1671192 (National Center for Advancing Translational Sciences (NCATS), 2021), this text covers outcome for 40 compounds.

Inconclusive results are not listed. Calls of active or inactive are those of the source. The call rests on the fitted dose curve; in most records, active means well fitted curve in the direction sought with a large enough effect; inconclusive means small, poorly fitted or top-dose-only effect, or another doubt; inactive means no such curve, though single readings can be large or run the other way.

The experiment deals with Polyunsaturated fatty acid lipoxygenase ALOX15 (Homo sapiens) (UniProt P16050). As to the kind of experiment: Counterscreen qHTS for inhibitors of human arachidonate 12S-lipoxygenase (ALOX12): ALOX15 Assay. The note with it: purified ALOX15 enzyme activity; series mostly up to 110 µM. The source says: Assay Provider: Theodore R. Holman Ph.D.
Polyunsaturated fatty acid lipoxygenase ALOX15 (Homo sapiens), sequence (P16050 whole entry, looked up): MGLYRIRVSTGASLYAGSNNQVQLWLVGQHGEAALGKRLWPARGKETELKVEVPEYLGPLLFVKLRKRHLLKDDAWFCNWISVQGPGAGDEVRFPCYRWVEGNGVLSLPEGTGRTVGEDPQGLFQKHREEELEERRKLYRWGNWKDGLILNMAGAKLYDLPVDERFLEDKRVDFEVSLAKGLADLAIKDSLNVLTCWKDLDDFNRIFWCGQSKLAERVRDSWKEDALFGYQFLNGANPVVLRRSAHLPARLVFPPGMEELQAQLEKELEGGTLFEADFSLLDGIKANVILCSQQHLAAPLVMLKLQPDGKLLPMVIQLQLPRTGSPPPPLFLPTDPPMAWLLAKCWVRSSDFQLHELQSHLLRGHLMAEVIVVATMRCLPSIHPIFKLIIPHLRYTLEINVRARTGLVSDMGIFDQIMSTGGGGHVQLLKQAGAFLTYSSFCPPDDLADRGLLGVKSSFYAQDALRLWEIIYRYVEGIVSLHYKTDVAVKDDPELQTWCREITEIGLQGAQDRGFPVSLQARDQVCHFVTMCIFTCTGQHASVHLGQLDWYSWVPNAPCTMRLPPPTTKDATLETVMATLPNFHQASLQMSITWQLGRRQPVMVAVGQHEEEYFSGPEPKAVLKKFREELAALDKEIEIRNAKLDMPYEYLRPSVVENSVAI
University of California, Santa Cruz, California
Human lipoxygenase 12hLO is a member of the closely related lipoxygenase family of enzymes which catalyze the site-specific oxidation of arachidonic acid to various hormone precursor molecules and as such is a candidate for drug development in a variety of disease areas, such as cancer and inflammation. Inhibition of 12hLO activity was screened by utilizing arachidonic acid as a substrate. The extent of hydroperoxide product formation was measured by a secondary chromogenic reaction in which xylenol orange (XO, Sigma-Aldrich, cat. number 39,818-7) reacts with the ferric ions produced from the reaction between the hydroperoxide and ferrous ions. The Fe (III)-XO complex is characterized with red-shifted absorbance at 560 nm. A purified preparation of human 12hLO was supplied by Dr. Holman laboratory, University of California, Santa Cruz.
An assay against arachidonate 15-lipoxygenase (ALOX15) was developed to assess selective inhibition against ALOX12. Desired compounds would show potent inhibition against ALOX12 and minimal to no inhibition against ALOX15.
SEQUENCE No. (e.g., 1, 2, 3, etc.); PARAMETER (e.g., Cells, Incubation, Reagent, etc.); VALUE; DESCRIPTION
1; Enzyme; 3 uL; 40 nM ALOX15 (15hLO-1) enzyme solution dispensed in 1536-well Greiner black, clear bottom plates.
2; Compound; 23 nL; compounds and controls were added.
3; Incubate; 15 min; room temperature.
4; Substrate; 1 uL; 50 uM arachidonic acid (final concentration).
5; Incubate; 30 min; room temperature.
6; Reagent; 4 uL; Fe-XO solution was added to each well.
8; Incubation; 30 min; room temperature
9; Detector; absorbance; Read 1 at 405 nm absorbance using ViewLux (PerkinElmer) CCD imager.
10; Detector; absorbance; Read 2 at 573 nm absorbance using ViewLux (PerkinElmer) CCD imager.
NOTES (numbers refer to sequence above)
1; 40 nM ALOX15 (final concentration) in buffer solution (25 mM Hepes, 0.01% Triton X-100, pH 7.5) was dispensed in columns 1, 2, 5 - 48. Column 1 is neutral (100% activity). Buffer only was dispensed in columns 3 and 4 as no enzyme negative controls. The plates were covered with metal lids with gas-exchange holes.
2; Compounds were pin transferred via a Kalypsys Pin Tool (Wako USA) in column 5 - 48. Control compound was transferred in column 2, titration of nordihydroguaiaretic acid (NDGA, Sigma-Aldrich, N5023) with top concentration of 10 mM in DMSO then 1:2 dilution in duplicate. Dilution factor of 23 nL into 4 uL final assay volume.
3; Covered assay plates were incubated for 15 min at room temperature.
4; Substrate was added to start the reaction; 50 uM arachidonic acid (Sigma-Aldrich, St. Louis, MO) was dispensed throughout the plate.
6; Chromogenic detection reagent solution (divalent iron/xylenol orange, Fe-XO) was added to each well: 200 uM xylenol orange, 300 uM ferrous ammonium sulfate prepared freshly in 50 mM sulfuric acid.
9, 10; Two absorbance readouts were obtained at 405 nm and at 573 nm using a ViewLux high-throughput CCD plate imager (PerkinElmer). The 573 to 405 (Read 2 / Read 1) absorbance ratio was used to compute reaction progress.
Background: The purpose of a counterscreen is to sort out artefacts and off-target activity.
For `CC(C)CN1CCC(c2nc3ccc(F)cc3c(=O)[nH]2)CC1`, the call was inactive. The result for `CCC(=O)N1Cc2ccccc2CC2(CCN(CCc3ccc(C)cc3)CC2)C1` reads “inactive”.

As to `O=Cc1cccc(N2CCN(C(=O)c3ccncc3)CC2=O)c1`, the compound was called inactive. The value for `O=C(N1CCCCC1)N1CCN(c2ccc(Cl)nn2)C(=O)C1` was “inactive”. The result for `Cc1ccc(C(=O)N2CCC3(CC(C(C)C)=NO3)C2)cc1` (stereo not given) reads “inactive”; that for `Cc1ccc(-c2ccc(C=O)cc2)cc1Cl`, “inactive”; that for `Cc1ccc(-c2cccc(CN)c2)c(C)c1`, “inactive”. The value for `O=C(c1ccccc1)N1CCC2(CC1)C(=O)NCN2C(=O)Cc1ccccc1` was “inactive”. For the compound `NCc1cccc(-c2ccsc2)c1`, the outcome was inactive. In the case of `CN1CC(=O)N(C2CCCNCC2)Cc2c1ncnc2N1CCN(c2ncccn2)CC1` (stereo not given), the call was inactive. The value for `CC(=O)N1Cc2ccccc2CC2(CCN(Cc3ccncc3)C2)C1` (stereo not given) was “inactive”; that for `COc1ccc(-c2nc(C3CC3)nc3c2CCN(C(=O)c2ccc(C(F)(F)F)cc2)CC3)cc1` was “inactive”. Consider `NCC(=O)N1Cc2ccccc2CC2(CCCCN2CC2CCOCC2)C1` (stereo not given), for which the compound was classed as inactive. The result for `COc1cccc(CNc2ncnc3c2CN(C2CCCNCC2)C(=O)CN3C)c1` (stereo not given) reads “inactive”; that for `O=[S+]([O-])(c1ccccc1)N1CC(Oc2ccc(F)c(F)c2)C1`, “inactive”; that for `Cc1ccc(CN2CCCC23Cc2ccccc2CNC3=O)cc1` (stereo not given), “inactive”. The value for `O=C1NCc2ccccc2CC12CCN(Cc1ccc(F)cc1F)CC2` was “inactive”. The result for `Cn1nc(C2CCNC2)c2c(C(=O)NCc3ccc(F)cc3)cc(C3CC3)nc21` (stereo not given) reads “inactive”. As for `CN1CCC2(Cc3ccccc3CN(C(=O)CCN)C2)C1` (stereo not given), the outcome was inactive.

Consider `O=C1NCc2ccccc2CC12CCN(Cc1c[nH]c3ccccc13)CC2`, for which the call was inactive. The value for `COc1ccc(CNc2ncnc3c2CN(C2CCCNC2)C(=O)CN3C)cc1` (stereo not given) was “inactive”; that for `O=C1NCc2ccccc2CC12CCN(Cc1ccnc3ccccc13)C2` (stereo not given) was “inactive”. The value for `O=C1Nc2ccccc2CC12CN(CC1CCCC1)C2` was “inactive”. The result for `CC(C)CNC(=O)c1cc(C2CC2)nc2onc(C3CCCNC3)c12` (stereo not given) reads “inactive”; that for `CCC(=O)N1Cc2ccccc2CC2(CCCCN2CC2CCNC2)C1` (stereo not given), “inactive”. `O=c1[nH]c(C2CCN(Cc3ccc(-c4cccnc4)cc3)CC2)nc2ccc(F)cc12`: the result was inactive. For the compound `O=C(c1ccccc1F)N1CCC2(C1)C(=O)N(c1ccccc1)c1ccccc12` (stereo not given), the result was inactive. The result for `O=C1NCc2ccccc2CC12CCCN2Cc1ccc(OC(F)(F)F)cc1` (stereo not given) reads “inactive”; that for `CN1CC(=O)N(C2CCCNC2)Cc2c(NCC(C)(C)C)ncnc21` (stereo not given), “inactive”; that for `Cc1cc(Cl)ccc1-c1cccc(C=O)c1`, “inactive”. The result for `O=C1NC2(Cc3ccccc31)CN(C(=O)c1cccc3c1OC(F)(F)O3)C2` reads “inactive”; that for `COc1ccc(CNc2ncnc3c2CN(C2CCNCC2)C(=O)CN3C)cc1OC`, “inactive”. As for `O=C(NCc1ccc(Cl)nc1)c1cn2c(n1)CN(C(=O)c1ccccc1)CC2`, the outcome was inactive. The result for `CNC(=O)c1cnn2c1CN(C(=O)c1ccccc1)CC2` reads “inactive”; that for `COc1ccc(CNc2ncnc3c2CN(C2CCCNC2)C(=O)CN3C)cc1OC` (stereo not given), “inactive”.

As for `Cc1ccc(C(=O)N2CCc3nc(C4CC4)nc(-c4ccc(Cl)cc4)c3C2)cc1`, the outcome was inactive. The value for `O=C1Nc2ccccc2CN(CC2CCCCC2)C12CCNCC2` was “inactive”; that for `CN1CC(=O)N(C2CCCNC2)Cc2c(NC3CCCCC3)ncnc21` (stereo not given) was “inactive”; that for `N#Cc1ccccc1CN1CCCC12Cc1ccccc1CNC2=O` (stereo not given) was “inactive”. The value for `COCCNc1ncnc2c1CN(C1CCNCC1)C(=O)CN2C` was “inactive”.
